# Laboratory results taken from paper PMC6792352, “Limited Chemical Structural Diversity Found to Modulate Thyroid Hormone Receptor in the Tox21 Chemical Library” (Environmental Health Perspectives, 2019).
# Read-outs that look alike come from different tables or passages of the source. Whole data set: some 7,300 compounds, median “AC50” near 90,000 nM, cut for the lowest 2% near 20,000 nM. The list shows a part of the results.
# Tested on: thyroid hormone receptor (endogenous TRα and TRβ)
# Design: species or system GH3-TRE-Luc (rat pituitary); GH3-TRE-Luc luciferase reporter transactivation, agonist mode, qHTS; RXR ligands can also activate indirectly
SMILES,"AC50 (read-out: TR_LUC_GH3_Agonist_AC50, agonist mode, primary qHTS, 24 h)","AC50 (read-out: TR_LUC_GH3_Agonist_AC50, agonist mode, primary qHTS, 24 h, TR_LUC_GH3_Agonist_AC50 (uM))"
O=C(O)Cc1cc(I)c(Oc2ccc(O)c(I)c2)c(I)c1 [Tiratricol],0.000154 µM,–
Cc1ccc(O)cc1 [Cresol],–,25 µM
